From PubChem BioAssay
HCV inh = inhibitors of hepatitis C virus infection | Huh7.5.1 HCVcc-Cre infection, luciferase reporter, 44 h | Potency, µM (top dose mostly 41.8 µM), inactives show at the top dose activity change, negative = inhibition, usual class: inhibitors | 3.4% of 340,000 active | AID 651820; also: potency is read from the fitted curve at half-maximal effect; % is scaled to controls: 0 for no effect and ±100 for the full control effect
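Antiviral activity was scored by luciferase reporter output from cells infected with HCVcc-Cre (~0.5 moi) in presence of compound, 44 h infection period, cells seeded 1,000/well 4 h prior.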
Pf growth 48h = inhibits P. falciparum growth in the first generation, 48 h | 5.9% of 310,000 active | P. falciparum luciferase growth in erythrocytes, 48 h | Potency, µM (titrated, usually from 28.7 µM), for the others: at the highest dose activity change, negative = inhibition, actives largely listed as inhibitors; also: potency is read from the fitted curve at half-maximal effect; % is scaled to controls: 0 for no effect and ±100 for the full control effect
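Growth was read as firefly luciferase luminescence after a 48 h, 37 C, 5% CO2 exposure of compounds to reporter-bearing P. falciparum cultures (0.1% parasitemia, 2% hematocrit final) in Albumax-supplemented RPMI 1640.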
Shiga toxin inh = blocks Shiga toxin action in Vero cells | inhibition, % at 38.7 µM | Vero cells, Shiga toxin protein synthesis inhibition reporter | AID 2315 | 9.2% of 290,000 active; in the data active = inhibition mostly above about 28%, no sharp cut-off; inactive = mostly below about 43%; also: 0% is about no effect
CHX counter = affects cycloheximide protein synthesis inhibition readout, counter-screen; cell reporter, cycloheximide protein synthesis inhibition counterscreen; max response, %; 12% of 300,000 active; AID 2314; in the data active = max response mostly above about 13%, no sharp cut-off; inactive = mostly below about 14%; also: read at 38.3 µM for the half of the compounds with a filed dose; 0% is about no effect
AMA1-RON2 inh = inhibitors of Plasmodium falciparum AMA1-RON2 interaction. Potency, µM (doses to about 58.2 µM), inactives show at the highest dose activity change, negative = inhibition, usual class: inhibitors. 0.2% of 360,000 active. AlphaScreen AMA1-biotinylated RON2 peptide binding;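 also: potency is read from the fitted curve at half-maximal effect; 0% = vehicle wells and -100% = peptide control; nearly all actives have a fitted effect of over 45% in size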
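AMA1 (3D7) with his tag at 25 nM final met compounds first, then biotinylated RON2 peptide at 25 nM; detection used donor plus acceptor beads, 10 µg/mL apiece, read by AlphaScreen after 30 min at room temperature.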
Pf growth 96h = inhibits malaria parasite growth, 96 h | P. falciparum luciferase reporter growth, 96 h | Potency, µM (titrated, usually from 28.7 µM), for the others: at the top dose activity change, negative = inhibition, hits mostly inhibitors | 6.9% of 320,000 active | AID 504834; also: potency is read from the fitted curve at half-maximal effect; % is scaled to controls: 0 for no effect and ±100 for the full control effect
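Compounds incubated with erythrocytes infected by luciferase-expressing P. falciparum (2% hematocrit, 0.05% parasitemia final) for 96 hours, 37 C in 5% CO2. Growth inhibition scored as decreased luciferase luminescence.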
Numbers without * were called inactive; ? = inconclusive; nt = no result shown; [ ] = dose if it differs, or a comment. Compounds with a hit are over-represented: about 21% of the library has one in this group of screens. Unless noted, calls follow the shape of the dose curve; as a rule, active = well fitted curve in the direction sought with a large enough effect; inconclusive = small, poorly fitted or top-dose-only effect, or another doubt; inactive = no such curve, though single readings can be large; an effect the other way counts as inactive or inconclusive.

SMILES | HCV inh | Pf growth 48h | Shiga toxin inh | CHX counter | AMA1-RON2 inh | Pf growth 96h
Cc1ccc(S(=O)(=O)Nc2ccccc2OC(C(=O)OC(C)(C)C)C(=O)OC(C)(C)C)cc1 | nt | nt | nt | nt | -4.8% | nt
C[C@@]12CC[C@@H](C3=C(CCC3)C1)N2c1ccccc1 | nt | nt | nt | nt | 5.1% | nt
O=C(NCCc1ccccc1)c1ccco1 | 10.4% | 170.2% | 86.1* | 49.5* | -1.8% | -20.5%
O=C(c1ccc(COc2c(F)c(F)c(F)c(F)c2F)o1)N1CCOCC1 | 14.9% | 5.0% | 10.4 | -2.0 | -2.9% | 13.1µM*
O=C(NCc1ccco1)c1ccc(COc2ccccc2Cl)cc1 | 11.2µM* | ? | 35.4 | 15.8 | -0.7% | ?
COCCNc1nc(Nc2ccc(C(=O)OC)cc2)c2sccc2n1 | nt | nt | nt | nt | -5.2% | nt
COc1ccc(CCNC(=O)c2cc(C3CC3)nc3c2cnn3C(C)C)cc1OC | ? | ? | nt | nt | -2.7% | 2.33µM*
COc1c(C)cc(C(O)c2ncc(-c3ccc4ccccc4c3)[nH]2)cc1C (stereo unspecified) | nt | nt | nt | nt | -6.7% | nt
CC1CN(C(=O)C(Sc2ccccc2)c2ccccc2)CC(C)O1 (stereo unspecified) | -7.1% | 9.4% | -9.1 | -5.1 | 12.1%[11.6 µM] | 10.4µM*
CN(C)N1C(N)=C(C#N)C(c2ccccc2)C2=C1CC(C)(C)CC2=O (stereo unspecified) | -8.6% | nt | -6.1 | 1.1 | 7.1% | -10.0%
O=C(NCc1ccc(Cl)cc1)c1ccc(S(=O)(=O)N2CCCCC2)cc1 | -15.8% | ? | nt | nt | 5.6% | ?
CCOC(=O)c1c(NC(=O)COC(=O)Cn2cnc3ccccc32)sc2c1CCC(C)C2 (stereo unspecified) | ? | 6.8% | -5.8 | -1.5 | -18.9% | 38.6%
Nc1n[nH]c(N)c1N=Nc1ccccc1F | 10.8% | 20.5% | 24.2 | 16.9* | 34.9% | 0.0%
COc1ccccc1C(=O)OCc1c(-c2ccccc2)ncc2ccccc12 | ? | nt | nt | nt | -1.4% | nt
COCCNC(=O)C1(C)CCN(C(=O)c2ccc3ccccc3n2)C1 (stereo unspecified) | nt | nt | nt | nt | 13.8% | nt
CCOc1ccc(OCCC(=O)OCC(=O)NCc2ccccc2)cc1 | 18.3% | 3.5% | -16.2 | -1.5 | 0.0% | 1.1%
COc1cc(CNCCCN2CCOCC2)cc(Cl)c1OCC(=O)NC(C)(C)C | ? | ? | 2.7 | -2.3 | -13.0% | ?
Oc1ccc(Cc2ccccc2)c2cccnc12 | ? | nt | nt | nt | 18.3% | nt
CCOC(=O)c1c(NC(=O)CSc2nnc(-c3c[nH]c4ccccc34)n2CCOC)sc2c1CCCC2 | 11.2µM* | 7.38µM* | 1.7 | -1.6 | -18.1% | 9.28µM*
CC#CC(=O)N1CCC(CCC(=O)N(C)Cc2ccccc2)CC1 | -10.2% | ? | 6.6 | 4.5 | -2.6% | 1.6%
O=c1cc(-c2ccc(C3CCCCC3)cc2)[nH][nH]1 | 22.3% | -28.8% | 31.3 | 21.8* | 43.3% | 13.0%
CN1/C(=C\C=C\C2=[N+](C)c3ccc4ccccc4c3C2(C)C)C(C)(C)c2ccccc21 | nt | 1.31µM* | -62.2 | -8.9 | nt | 0.329µM*
Cc1n[nH]c(=O)n1-c1ccc(OCc2ccccc2)cc1 | 16.7% | 283.5% | 91.9* | 53.4* | -10.1% | -74.8%
Cc1nc2c(-c3ccccc3)c(C)[nH]n2c(=O)c1Cc1ccccc1 | 10µM* | 10.4µM* | 2.8 | -2.9 | 78.4% | 5.6%
Nc1n[nH]c(N)c1N=Nc1ccccc1 | 16.6% | 22.3% | 34.3 | 11.5 | 44.8% | -12.0%
SMILES | HCV inh | Pf growth 48h | Shiga toxin inh | CHX counter | AMA1-RON2 inh | Pf growth 96h
CCOc1ccc(CCNC(=O)c2ccc(CS(=O)Cc3cccc(Cl)c3)o2)cc1 (stereo unspecified) | ? | -4.0% | 4.6 | 10.4 | -0.3% | -27.6%
COc1ccccc1OCc1ccc(C(=O)N2CCCCC2)o1 | 10.0% | 6.7% | 26.0 | 12.8* | 6.6% | ?
C#CC[N+]1(CC#Cc2ccccc2)CCCC1 | -9.6% | 3.29µM* | -4.4 | -0.9 | -1.8% | 49.5%
COc1cccc(OCc2cc(C(=O)N(C)Cc3nc4ccccc4[nH]3)no2)c1 | ? | -7.8% | 124.5* | 38.3* | -3.2% | 36.6%
CCC(C)Nc1ccc(NC(C)CC)cc1 (stereo unspecified) | 22.4µM* | 1.04µM* | nt | nt | ? | 1.17µM*
CCOC(=O)c1cnc2c(-c3ccc(F)cc3)cnn2c1C(F)(F)F | -22.2% | ? | 27.5* | 17.4* | 8.1% | ?
Nc1ccccc1N=Cc1ccc(-c2cccc(Cl)c2)o1 | 10µM* | 10.4µM* | 76.1* | 28.8* | 0.5% | ?
Nc1sc2c(c1C(=O)NCCc1ccccc1)CCCC2 | nt | nt | nt | nt | 0.4% | nt
O=C(NC(=S)Nc1cccc(Cl)c1N1CCCCC1)c1ccc2c(c1)OCCO2 | ? | ? | 10.0 | 20.1* | 19.5% | ?
CCCCn1c(C)c(C(=O)O)c2cc(OC)ccc21 | 0.6% | 6.2% | -12.5 | -1.4 | -12.9% | 120.2%
COc1ccc(C2=CC(=O)OC3(CCCCC3)O2)cc1 | -29.8% | 4.15µM* | 17.8 | 6.4 | -5.7% | ?
CCCc1nc2oc3ccccc3c(=O)c2c(=O)n1-c1ccc(C)cc1 | -10.3% | 25.8% | 66.4* | 36.0* | 12.3% | 0.6%
O=C(O)C1C2C=CC(C2)C1C(=O)N1CCOCC1 (stereo unspecified) | 17.1% | 11.5% | -12.3 | 1.4 | -3.6% | ?
COc1ccc(N2C(=O)c3cccc4c(N(C)CCO)ccc(c34)C2=O)cc1 | ? | 10.4µM* | 11.6 | 9.3 | -4.1% | 21.6%
CC(=O)c1cccc(NC(=O)CN2CCc3cc4c(cc3C2)OCCCO4)c1 | ? | 17.8% | 13.1 | 6.8 | -5.6% | ?
COc1ccc2oc(C(=O)NN3C(C)CCCC3C)c(C)c2c1 (stereo unspecified) | 7.1% | 10.4% | -17.9 | -2.3 | -2.3% | 0.0%
O=C(Nc1nccs1)c1ccc(COc2ccc(Cl)cc2)o1 | ? | -0.8% | 55.1* | 29.9* | 34.7% | ?
Cc1nc2c(OCc3ccccc3)cccn2c1N(C)C(=O)C1CCCCC1 | nt | nt | nt | nt | 6.6% | nt
C[C@@H]1CN([C@@H](C)CO)S(=O)(=O)c2ccc(Br)cc2O[C@H]1CN(C)C(=O)c1ccccc1 | nt | nt | nt | nt | 6.6% | nt
NC1=NC[C@H](Cc2ccccc2)N1CCc1cccc(F)c1 | 13.3% | 5.86µM* | 1.0 | -3.8 | 5.0% | 3.7µM*
Cc1ccc(NC(=O)CCNCc2ccco2)cc1S(=O)(=O)N(C)C | -8.8% | 13.8% | 4.5 | 1.1 | -4.1% | 19.8%
